Compound activity as filed in PubChem.
PostGolgi ctrl: inhibits growth of the yeast control strain | efflux-deficient yeast background strain, growth absorbance A615, 16 h | inhibition, % at 10 µM | 5% of 98,000 active | AID 738
Cav32 inh: human Cav3.2 channel inhibition, primary screen | O95180 | Cav3.2-expressing cells, Fluo-4 calcium fluorescence FDSS; hits give low values | B-score at 10 µM | 4% of 100,000 active;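 active = single-dose well whose peak fluorescence ratio is a statistical outlier from its plate by either plate-standardised score or position-corrected B-score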
DAT uptake mod: modulates human dopamine transporter uptake under cocaine | AID 449768 | 1.3% of 110,000 active | LLC-PK1 hDAT cells, [14C]-dopamine uptake with cocaine IC80; actives deviate in either direction | Q01959 | B-score at 10 µM;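 active = Z score or B-score, a plate-position-corrected score, falls beyond the plate's 99.7% confidence bounds, in either direction; inactive = both scores lie inside the 99.7% bounds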;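 note: scored against the spread of the other compound wells on the same plate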
PLAP act: activators of human placental alkaline phosphatase; P05187; purified PLAP enzyme, luminescent substrate read-out; hits give high values; activation fold at 20 µM; 1.2% of 96,000 active; in the data active = activation fold above about 2
PostGolgi yeast: growth inhibition of a yeast mutant, post-Golgi transport screen; AID 739; inhibition, % at 10 µM; 0.9% of 98,000 active; post-Golgi transport phenotypic cell assay;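 note: yeast cells grown in 1536-well plates; yeast grown about 18 h at 30C before absorbance read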
Starred values were filed as active, the others as inactive. Only some compounds are listed: those with a hit (about 9.6% of all), similar ones and a draw of the others. Cut-off read from the data, not from the text of the source, unless noted: active = inhibition above about 30%; inactive = the rest.

How did COc1cccc(OCC(=O)N(Cc2nc(-c3ccc(Cl)cc3)no2)C(C)C)c1 do in these assays?
PostGolgi ctrl: 54*; Cav32 inh: -2.6; DAT uptake mod: -0.052; PLAP act: 1.4; PostGolgi yeast: 10

Results for O=S(=O)(NCc1ccccn1)c1ccccc1 ?
PostGolgi ctrl: 11; Cav32 inh: 0.95; DAT uptake mod: -2.9*; PLAP act: 1.3; PostGolgi yeast: -3

Results for O=C(CSc1ccc2ccccc2n1)c1ccc2c(c1)OCO2 ?
PostGolgi ctrl: 32*; Cav32 inh: 0.14; DAT uptake mod: 1.2; PLAP act: 0.8; PostGolgi yeast: 9

What do the screens show for `Cc1c(NC(=O)CSc2nnc3sc4ccccc4n23)c(=O)n(-c2ccccc2)n1C`?
PostGolgi ctrl: 2; Cav32 inh: -2.2; DAT uptake mod: -0.48; PLAP act: 0.8; PostGolgi yeast: 6

Results for CN1/C(=C\C(=O)CN2C(=O)NC3(CCCCCC3)C2=O)C(C)(C)c2ccccc21 ?
PostGolgi ctrl: 8; Cav32 inh: -4.2*; DAT uptake mod: -1.3; PLAP act: 1; PostGolgi yeast: 0

How did Fc1cccc(Oc2nc3ccccc3n3cccc23)c1 do in these assays?
PostGolgi ctrl: 2; Cav32 inh: 0.34; DAT uptake mod: 0.05; PLAP act: 1; PostGolgi yeast: 0

How did Cc1ccc(NC2=Nc3ccccc3N3C2=Nc2c(c(C)nn2-c2ccccc2)C3c2ccc(O)c(O)c2)cc1 (stereo not given) do in these assays?
PostGolgi ctrl: 12; PLAP act: 1.3; PostGolgi yeast: -6

What do the screens show for `CC1(C)CC(=O)c2cnc(N3CCc4ccccc4C3)nc2C1`?
PostGolgi ctrl: 11; Cav32 inh: -0.95; DAT uptake mod: -0.9; PLAP act: 1.1; PostGolgi yeast: 18

How did COc1cccc(N2CCN(CC(=O)Nc3nnc(-c4ccccc4)s3)CC2)c1 do in these assays?
PostGolgi ctrl: 11; Cav32 inh: -5.2*; DAT uptake mod: -0.39; PLAP act: 2*; PostGolgi yeast: -3

How did O=C(C1CC1)N1CCc2cc(Br)cc(S(=O)(=O)N3CCCCCC3)c21 do in these assays?
PostGolgi ctrl: 41*; Cav32 inh: -3.5; DAT uptake mod: 6*; PLAP act: 1.5; PostGolgi yeast: -1

How did COc1ccc(CNc2nc(NCc3ccc(OC)c(OC)c3)n(C(=O)c3cccs3)n2)cc1OC do in these assays?
PostGolgi ctrl: 8; Cav32 inh: -0.13; DAT uptake mod: -0.44; PLAP act: 1; PostGolgi yeast: -2

How did Cn1cccc1Cc1nnc(SCC(=O)N2CCc3ccccc32)n1CCc1ccccc1 do in these assays?
PostGolgi ctrl: 11; Cav32 inh: -8.7*; DAT uptake mod: 1.8; PLAP act: 1.5; PostGolgi yeast: -3

What do the screens show for `S=C(Nc1ccccc1)N1CCn2c1nc1ccccc12`?
PostGolgi ctrl: 38*; Cav32 inh: 0.12; DAT uptake mod: -0.61; PLAP act: 1; PostGolgi yeast: 6

How did Cc1ccc(-c2nnc(SCc3nc4ccccc4[nH]3)n2Cc2ccco2)cc1 do in these assays?
PostGolgi ctrl: 8; PLAP act: 1; PostGolgi yeast: 2

Results for CCOC(=O)C1=NN(c2ccc(OC)cc2)C(c2ccccc2)CC1=O (stereo not given) ?
Cav32 inh: -0.51; DAT uptake mod: -8.6*

How did Cc1ccc(NS(=O)(=O)c2cc(C(=O)N3CCc4ccccc4C3)ccc2Cl)cc1 do in these assays?
PostGolgi ctrl: 64*; Cav32 inh: -3.3; DAT uptake mod: 0.002; PLAP act: 1.1; PostGolgi yeast: 35*

Results for CC(C)CC(=O)N1CCN(Cc2ccc3c(c2)OCO3)CC1 ?
PostGolgi ctrl: -4; Cav32 inh: 0.036; DAT uptake mod: -0.15; PLAP act: 1.3; PostGolgi yeast: -2

Results for Cc1cc(NC(=O)C(C)C)ncc1NC(=O)Cc1ccccc1 ?
PostGolgi ctrl: 9; Cav32 inh: -4*; DAT uptake mod: 0.031; PLAP act: 1; PostGolgi yeast: 2

How did CCOC(=O)Oc1ccc2oc(=O)cc(C)c2c1 do in these assays?
PostGolgi ctrl: 5; Cav32 inh: 0.49; DAT uptake mod: 0.059; PLAP act: 0.9; PostGolgi yeast: 5

What do the screens show for `CCCCN1C(=O)/C(=C/C=C2\N(C)c3ccccc3C2(C)C)SC1=S`?
PostGolgi ctrl: 0; Cav32 inh: -4.7*; DAT uptake mod: -1.1; PLAP act: 1.1; PostGolgi yeast: -9

How did CC(C)(C)c1ccc(OCC(=O)NC2CCS(=O)(=O)C2)cc1 (stereo not given) do in these assays?
PostGolgi ctrl: 1; Cav32 inh: 0.37; DAT uptake mod: 0.21; PLAP act: 1; PostGolgi yeast: 4

How did CCOC(=O)CSc1nc2ccccc2n1CC(=O)N(C(C)C)C(C)C do in these assays?
PostGolgi ctrl: 16; Cav32 inh: 1.2; DAT uptake mod: 1.2; PLAP act: 1; PostGolgi yeast: 5

What do the screens show for `Cc1cc(C(=O)O)sc1C`?
PostGolgi ctrl: 28; Cav32 inh: -0.044; DAT uptake mod: -0.68; PostGolgi yeast: -6

How did Cc1cccc(C)c1NC(=S)NC(=O)CCc1ccccc1 do in these assays?
PostGolgi ctrl: 10; Cav32 inh: -2.3; DAT uptake mod: -0.4; PLAP act: 0.9; PostGolgi yeast: 3

Results for COc1ccc(C(c2nnnn2C2CCCC2)N2CCN(c3ccccc3)CC2)cc1 (stereo not given) ?
Cav32 inh: -5.2*; DAT uptake mod: 0.01

What do the screens show for `Cc1nn(-c2ccccc2)c(C)c1/C=N/NC(=O)c1cc(C23CC4CC(CC(C4)C2)C3)[nH]n1`?
PostGolgi ctrl: 60*; Cav32 inh: 0.87; DAT uptake mod: 0.65; PLAP act: 1.4; PostGolgi yeast: -2

Results for COC(=O)c1ccc2c(=O)n(CC3CCCO3)c(SCC(=O)Nc3ccccc3Cl)nc2c1 (stereo not given) ?
PostGolgi ctrl: 20; Cav32 inh: 1.5; DAT uptake mod: 0.11; PLAP act: 1; PostGolgi yeast: 4

How did Cc1ccc(C(C)NC(=O)C2CCCO2)cc1C (stereo not given) do in these assays?
PostGolgi ctrl: 11; Cav32 inh: -5.4*; DAT uptake mod: -1.1; PLAP act: 1.4; PostGolgi yeast: 5

Results for Cc1ccccc1C(=O)NC1CCN(CC(=O)Nc2nccs2)CC1 ?
PostGolgi ctrl: 15; Cav32 inh: 0.4; DAT uptake mod: -0.58; PLAP act: 1.2; PostGolgi yeast: 13

How did O=c1c2c3c(sc2nc2n1CCCCC2)CCCCC3 do in these assays?
PostGolgi ctrl: 21; Cav32 inh: 0.012; DAT uptake mod: -0.81; PLAP act: 1.1; PostGolgi yeast: -31

Results for c1csc(-c2noc(COc3ccc4c(c3)CCCC4)n2)c1 ?
PostGolgi ctrl: 9; Cav32 inh: -2.9; DAT uptake mod: -1.7; PLAP act: 1; PostGolgi yeast: -7

How did COc1cc2c(C#N)c(N3CCN(c4ccccc4OC)CC3)nc(N)c2c(N)n1 do in these assays?
PostGolgi ctrl: 36*; Cav32 inh: 0.81; DAT uptake mod: 2; PLAP act: 1.8; PostGolgi yeast: 17

What do the screens show for `CCOC(=O)c1c(NC(=O)CSc2nc3ccccc3s2)sc(C)c1C`?
PostGolgi ctrl: 21; Cav32 inh: -3.6; DAT uptake mod: -0.11; PLAP act: 1.1; PostGolgi yeast: -3
